Inconclusive results are not listed. Some structures have more than one record in an assay (separate samples or runs), and their calls can disagree. The source made the active and inactive calls. How the source made its calls: active means hit-call score of the fitted dose curve at least 0.9, where 1 is the maximum; inconclusive means response in the unintended direction; inactive means score below 0.9.
Tests used:
[1] = biological target: D(1A) dopamine receptor (Homo sapiens) (UniProt P21728); test: NVS_GPCR_hDRD1: NovaScreen (NVS) G Protein-Coupled Receptor Assay for human Dopamine Receptor D1 (DRD1) (AID 2283269)
Outline: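 Cell-free competition with radioligand, filter-trapped and scintillation-counted 1 h post-dose, using HEK293-derived human D1 preparation. Duplicate single-point testing at 25 uM first, then concentration series for actives; DMSO served as baseline, loss-of-signal scored.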

[2] = biological target: human Serotonin, 5-Hydroxytryptamine Receptor 7 (5HT7), HTR7 (gene 3363) (UniProt P34969); test: NVS_GPCR_h5HT7: NovaScreen (NVS) G Protein-Coupled Receptor Assay for human Serotonin, 5-Hydroxytryptamine Receptor 7 (5HT7) (AID 2283255);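 further: hits reduce specific radioligand binding relative to DMSO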
Outline: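 Radioligand displacement on membranes from CHO cells expressing human 5HT7, 1 h incubation, filter-based scintillation counting. Primary screen used a single 25 uM concentration in duplicate; actives were followed up in concentration series.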

[3] = biological target: human Neuropeptide Receptor Y1 (NPY1), NPY1R (gene 4886) (UniProt P25929); test: NVS_GPCR_hNPY1: NovaScreen (NVS) G Protein-Coupled Receptor Assay for human Neuropeptide Receptor Y1 (NPY1) (AID 2283276)
Outline: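 Cell-free radioligand binding using receptor extracted from SK-N-MC cells, 1 h incubation, filter-based scintillation counting. Primary screen single concentration 25 uM in duplicate; actives followed in concentration series. Loss of bound signal scored versus DMSO.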

[4] = biological target: rat Gamma-Aminobutyric Acid Type A Receptor, Non-Selective (GABAR-NonSelective), Gabra1 (gene 29705) (UniProt P62813); test: NVS_LGIC_rGABAR_NonSelective: NovaScreen (NVS) Ligand-Gated Ion Channel Assay for rat Gamma-Aminobutyric Acid Type A Receptor, Non-Selective (GABAR-NonSelective) (AID 2283326)
Outline: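 Radioligand displacement on rat whole-brain extract, 1 h, filter scintillation readout; signal loss fitted versus DMSO. Primary screen in duplicate at 25 uM; hits (e.g. ≥30% inhibition) retested in concentration-response up to 50 uM.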

[5] = biological target: bovine Gamma-Aminobutyric Acid Type A Receptor Agonist (GABAR Agonist), GABRA1 (gene 780973) (UniProt P08219); test: NVS_LGIC_bGABAR_Agonist: NovaScreen (NVS) Ligand-Gated Ion Channel Assay for bovine Gamma-Aminobutyric Acid Type A Receptor Agonist (GABAR Agonist) (AID 2283338)
Outline: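 Radioligand binding to bovine cerebellar membranes in agonist format, read by filter-based scintillation counting after 1 h. Primary screen in duplicate at 25 uM, with actives followed in concentration series. Gain of signal versus DMSO.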

[6] = biological target: Estrogen receptor (Homo sapiens) (UniProt P03372); test: OT_ER_ERaERa_1440: Odyssey Thera (OT) 24-hour HEK293T Protein-Complementation Assay for Estrogen Receptor-alpha/-alpha Homodimer (AID 2283349);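 further: hits raise fluorescence above DMSO for agonists and antagonists alike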
Outline: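 HEK293T cells stably expressing the human ER alpha ligand-binding domain (aa 310-547) as a homodimer PCA were dosed for 24 hours. Fluorescence intensity was read by laser scanning cytometry, and gain of signal was fitted relative to DMSO vehicle.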

[7] = biological target: Sodium channel protein type 1 subunit alpha (Rattus norvegicus) (UniProt P04774); test: NVS_IC_rNaCh_site2: NovaScreen (NVS) Ion Channel Assay for rat Sodium Channel, Site 2 (NaCh) (AID 2283322);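 further: hit means loss of radioligand binding signal relative to DMSO so AC50 marks displacement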
Outline: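 Membranes: rat forebrain. Format: competitive radioligand displacement, filter separation, scintillation readout, 1 h exposure. Primary screen in duplicate at 25 uM; actives retested in concentration series.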

[8] = biological target: human Opioid Receptor Mu (Opiate Mu), OPRM1 (gene 4988) (UniProt P35372); test: NVS_GPCR_hOpiate_mu: NovaScreen (NVS) G Protein-Coupled Receptor Assay for human Opioid Receptor Mu (Opiate Mu) (AID 2283290);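 further: hits lower bound tracer signal versus DMSO meaning displacement of the ligand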
Outline: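 Primary screen in duplicate at 25 uM, with actives followed in concentration series. CHO-derived receptor membranes, cell-free; bound radioligand read by scintillation counting after filtration at 2.5 h, decrease scored against DMSO.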

[9] = biological target: rat Neonicotinoid receptor (NNR), Chrna7 (gene 25302) (UniProt Q05941); test: NVS_LGIC_rNNR_BungSens: NovaScreen (NVS) Ligand-Gated Ion Channel Assay for rat Neonicotinoid receptor (NNR) (AID 2283315)
Outline: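 Radioligand displacement binding on rat cortical membranes, 2.5 h incubation, filtration and scintillation counting. Loss of specific binding fitted relative to DMSO.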

[10] = biological target: human Adenosine A1 Receptor (AdoRA1), ADORA1 (gene 134) (UniProt P30542); test: NVS_GPCR_hAdoRA1: NovaScreen (NVS) G Protein-Coupled Receptor Assay for human Adenosine A1 Receptor (AdoRA1) (AID 2283254)
Outline: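 Radioligand competition binding on human cortical membranes, 1 h after compound addition; bound radioactivity read by filtration and scintillation counting. Loss of signal versus DMSO baseline scored as displacement; primary screen duplicate at 25 uM, actives retested in concentration series.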

[11] = biological target: human Adenosine A2a Receptor (AdoRA2a), ADORA2A (gene 135) (UniProt P29274); test: NVS_GPCR_hAdoRA2a: NovaScreen (NVS) G Protein-Coupled Receptor Assay for human Adenosine A2a Receptor (AdoRA2a) (AID 2283256)
Outline: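 Radioligand displacement on HEK293-derived membrane protein, cell-free; filter-based scintillation counting 1.5 hours after dosing, loss of signal vs DMSO. Single-point duplicate screen at 25 uM, actives retested in concentration series.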

[12] = biological target: human Neurokinin, NK2 Receptor, TACR2 (gene 6865) (UniProt P21452); test: NVS_GPCR_hNK2: NovaScreen (NVS) G Protein-Coupled Receptor Assay for human Neurokinin, NK2 Receptor (AID 2283278);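 further: actives reduce bound radioligand signal relative to DMSO baseline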
Outline: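 Cell-free radioligand binding using receptor protein extracted from CHO cells; readings taken 4 hours after chemical dosing by filter-based scintillation counting. Primary screen ran single concentration (25 uM) in duplicate; actives followed up in concentration series, loss-of-signal versus DMSO baseline.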

[13] = biological target: rat Peripheral-type Benzodiazepine Receptor (PBR), Tspo (gene 24230) (UniProt P16257); test: NVS_MP_rPBR: NovaScreen (NVS) Membrane Protein Assay for rat Peripheral-type Benzodiazepine Receptor (PBR) (AID 2283335)
Outline: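 Rat kidney membranes; radioligand binding with displacement, filter-based scintillation counting, 1 h incubation. Primary screen in duplicate at 25 uM, actives followed in concentration series; loss of binding vs DMSO.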

[14] = biological target: bovine Estrogen Receptor (ER), ESR1 (gene 407238) (UniProt P49884); test: NVS_NR_bER: NovaScreen (NVS) Nuclear Receptor Binding Assay for bovine Estrogen Receptor (ER) (AID 2283345);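 further: actives lower the bound radioligand count which means they displace the ER ligand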
Outline: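 Displacement of a radioligand from estrogen receptor in bovine uterine membrane preparations; scintillation signal taken at 18 hours, DMSO as baseline. Single-concentration duplicates (25 uM) preceded concentration-response follow-up of actives.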

[15] = biological target: Estrogen receptor (Homo sapiens) (UniProt P03372); test: NVS_NR_hER: NovaScreen (NVS) Nuclear Receptor Binding Assay for human Estrogen Receptor (ER) (AID 2283348)
Outline: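 Radioligand competitive displacement binding to estrogen receptor from MCF7 extract, cell-free; 18 h after dosing, scintillation read-out. Primary screen in duplicate at 25 uM; actives followed up in concentration series; loss of signal vs DMSO.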

[16] = biological target: rat Thyrotropin Releasing Hormone Receptor (TRH), Trhr (gene 25570) (UniProt Q01717); test: NVS_GPCR_rTRH: NovaScreen (NVS) G Protein-Coupled Receptor Assay for rat Thyrotropin Releasing Hormone Receptor (TRH) (AID 2283329);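 further: hit means lower bound tracer signal versus DMSO baseline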
Outline: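 Competitive radioligand binding on rat forebrain membrane preparations, with filtration and scintillation readout after 4 h. Primary testing in duplicate at 25 uM; actives confirmed in concentration-response. DMSO defined baseline.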

[17] = biological target: chimpanzee Androgen Receptor (AR), AR (gene 747460) (UniProt O97775); test: NVS_NR_cAR: NovaScreen (NVS) Nuclear Receptor Binding Assay for chimpanzee Androgen Receptor (AR) (AID 2283346);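 further: radioligand displacement from AR measured by scintillation counting in a cell-free assay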
Outline: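 Radioligand binding to chimpanzee AR expressed in Sf9/Sf21 cells, cell-free, measured 72 h after dosing by lysate-based scintillation counting. Loss of signal vs DMSO; initial duplicate screen at 25 uM, actives retested in concentration series.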

Sequence of D(1A) dopamine receptor (Homo sapiens) (P21728 whole entry, looked up): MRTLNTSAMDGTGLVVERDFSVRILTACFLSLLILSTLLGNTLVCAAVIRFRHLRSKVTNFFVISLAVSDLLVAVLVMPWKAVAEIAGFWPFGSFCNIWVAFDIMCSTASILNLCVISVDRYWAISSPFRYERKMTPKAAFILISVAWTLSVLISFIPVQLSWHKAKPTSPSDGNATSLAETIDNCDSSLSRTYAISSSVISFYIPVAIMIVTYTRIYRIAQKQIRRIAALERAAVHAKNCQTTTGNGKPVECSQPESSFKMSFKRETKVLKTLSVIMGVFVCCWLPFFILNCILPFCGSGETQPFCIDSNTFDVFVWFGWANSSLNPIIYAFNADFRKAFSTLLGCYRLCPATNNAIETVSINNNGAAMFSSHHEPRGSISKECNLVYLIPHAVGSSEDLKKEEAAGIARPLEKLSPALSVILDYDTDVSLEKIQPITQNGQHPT
Sequence of chimpanzee Androgen Receptor (AR), AR (gene 747460) (O97775 whole entry, looked up): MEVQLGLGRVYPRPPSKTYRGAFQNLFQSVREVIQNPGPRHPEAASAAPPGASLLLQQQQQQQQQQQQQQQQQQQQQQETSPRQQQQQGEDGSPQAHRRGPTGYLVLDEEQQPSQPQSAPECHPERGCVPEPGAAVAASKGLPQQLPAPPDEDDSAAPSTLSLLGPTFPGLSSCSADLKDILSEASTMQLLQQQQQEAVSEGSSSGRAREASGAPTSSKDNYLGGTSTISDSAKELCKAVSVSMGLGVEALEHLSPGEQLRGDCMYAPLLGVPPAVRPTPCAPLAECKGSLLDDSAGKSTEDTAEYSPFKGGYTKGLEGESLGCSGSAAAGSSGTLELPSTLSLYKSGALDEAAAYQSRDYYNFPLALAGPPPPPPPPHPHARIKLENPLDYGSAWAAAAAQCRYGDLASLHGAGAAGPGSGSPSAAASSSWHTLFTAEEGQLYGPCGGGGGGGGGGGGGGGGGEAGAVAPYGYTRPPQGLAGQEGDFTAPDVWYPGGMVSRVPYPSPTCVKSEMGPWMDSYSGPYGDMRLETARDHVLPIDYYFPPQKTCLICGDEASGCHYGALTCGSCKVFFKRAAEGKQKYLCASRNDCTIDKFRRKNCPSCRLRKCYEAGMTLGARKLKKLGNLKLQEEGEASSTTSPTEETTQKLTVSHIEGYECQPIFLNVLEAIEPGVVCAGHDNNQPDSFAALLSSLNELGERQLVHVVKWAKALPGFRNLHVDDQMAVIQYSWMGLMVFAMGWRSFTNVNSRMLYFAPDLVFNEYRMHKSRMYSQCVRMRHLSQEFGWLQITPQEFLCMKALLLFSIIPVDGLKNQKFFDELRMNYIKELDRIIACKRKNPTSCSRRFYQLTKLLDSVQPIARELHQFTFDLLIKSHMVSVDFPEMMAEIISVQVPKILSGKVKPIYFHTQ
Sequence of Estrogen receptor (Homo sapiens) (P03372 whole entry, looked up, the tested form may be a part): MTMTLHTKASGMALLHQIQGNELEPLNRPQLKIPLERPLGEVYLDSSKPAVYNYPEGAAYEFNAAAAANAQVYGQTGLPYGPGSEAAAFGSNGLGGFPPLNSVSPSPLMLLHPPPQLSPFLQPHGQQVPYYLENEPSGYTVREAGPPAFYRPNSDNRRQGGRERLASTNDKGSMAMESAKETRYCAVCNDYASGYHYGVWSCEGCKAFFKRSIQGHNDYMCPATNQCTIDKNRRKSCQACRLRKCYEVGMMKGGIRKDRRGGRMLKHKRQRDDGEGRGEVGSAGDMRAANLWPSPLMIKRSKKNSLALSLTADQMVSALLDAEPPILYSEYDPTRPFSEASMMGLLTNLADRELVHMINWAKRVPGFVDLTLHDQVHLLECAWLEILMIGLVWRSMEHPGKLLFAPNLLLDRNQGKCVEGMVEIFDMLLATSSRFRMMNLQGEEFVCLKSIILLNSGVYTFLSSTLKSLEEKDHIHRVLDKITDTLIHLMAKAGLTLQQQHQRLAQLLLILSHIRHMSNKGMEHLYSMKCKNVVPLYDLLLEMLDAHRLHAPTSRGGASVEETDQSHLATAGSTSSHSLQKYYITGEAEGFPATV
Sequence of rat Thyrotropin Releasing Hormone Receptor (TRH), Trhr (gene 25570) (Q01717 whole entry, looked up): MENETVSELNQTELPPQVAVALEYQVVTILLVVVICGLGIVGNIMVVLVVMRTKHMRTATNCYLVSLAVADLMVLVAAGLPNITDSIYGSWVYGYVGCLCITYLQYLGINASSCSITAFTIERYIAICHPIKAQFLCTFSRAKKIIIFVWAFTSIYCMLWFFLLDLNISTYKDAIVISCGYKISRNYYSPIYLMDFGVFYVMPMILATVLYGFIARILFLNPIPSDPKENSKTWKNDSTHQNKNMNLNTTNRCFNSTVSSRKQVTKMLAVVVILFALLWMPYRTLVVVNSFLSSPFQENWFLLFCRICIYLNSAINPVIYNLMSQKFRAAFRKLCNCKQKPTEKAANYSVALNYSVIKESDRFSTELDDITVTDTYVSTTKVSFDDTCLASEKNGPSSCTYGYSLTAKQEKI
Sequence of rat Peripheral-type Benzodiazepine Receptor (PBR), Tspo (gene 24230) (P16257 whole entry, looked up): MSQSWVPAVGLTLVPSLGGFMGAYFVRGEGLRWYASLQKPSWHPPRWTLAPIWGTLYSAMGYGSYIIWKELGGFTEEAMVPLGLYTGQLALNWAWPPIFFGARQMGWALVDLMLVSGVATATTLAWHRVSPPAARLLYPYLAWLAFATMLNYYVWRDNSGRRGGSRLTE
Sequence of bovine Estrogen Receptor (ER), ESR1 (gene 407238) (P49884 whole entry, looked up): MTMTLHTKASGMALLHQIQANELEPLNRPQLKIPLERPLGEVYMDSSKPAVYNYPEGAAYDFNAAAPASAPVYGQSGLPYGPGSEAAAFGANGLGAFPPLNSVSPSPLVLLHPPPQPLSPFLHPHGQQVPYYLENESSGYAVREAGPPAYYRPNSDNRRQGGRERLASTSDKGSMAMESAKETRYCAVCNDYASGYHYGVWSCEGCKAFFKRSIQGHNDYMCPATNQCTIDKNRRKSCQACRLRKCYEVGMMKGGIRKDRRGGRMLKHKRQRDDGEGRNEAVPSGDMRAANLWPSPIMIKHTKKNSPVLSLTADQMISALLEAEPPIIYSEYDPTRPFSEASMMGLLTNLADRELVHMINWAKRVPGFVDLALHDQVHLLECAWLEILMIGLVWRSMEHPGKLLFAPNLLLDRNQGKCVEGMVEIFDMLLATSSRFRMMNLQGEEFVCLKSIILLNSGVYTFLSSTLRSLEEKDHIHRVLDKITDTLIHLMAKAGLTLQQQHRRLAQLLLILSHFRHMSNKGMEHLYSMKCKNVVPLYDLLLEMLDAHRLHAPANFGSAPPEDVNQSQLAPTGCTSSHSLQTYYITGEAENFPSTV
Sequence of human Opioid Receptor Mu (Opiate Mu), OPRM1 (gene 4988) (P35372 whole entry, looked up): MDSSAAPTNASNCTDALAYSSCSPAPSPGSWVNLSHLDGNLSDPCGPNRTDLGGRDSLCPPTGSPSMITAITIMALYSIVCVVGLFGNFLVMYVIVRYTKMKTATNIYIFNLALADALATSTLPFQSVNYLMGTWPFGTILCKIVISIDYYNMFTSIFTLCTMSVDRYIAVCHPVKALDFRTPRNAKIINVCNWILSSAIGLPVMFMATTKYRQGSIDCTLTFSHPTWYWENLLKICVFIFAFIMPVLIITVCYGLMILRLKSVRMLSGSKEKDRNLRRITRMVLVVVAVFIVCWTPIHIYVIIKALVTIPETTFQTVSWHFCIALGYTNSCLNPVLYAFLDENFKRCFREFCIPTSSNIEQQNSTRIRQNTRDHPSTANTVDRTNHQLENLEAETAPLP
Sequence of human Neurokinin, NK2 Receptor, TACR2 (gene 6865) (P21452 whole entry, looked up): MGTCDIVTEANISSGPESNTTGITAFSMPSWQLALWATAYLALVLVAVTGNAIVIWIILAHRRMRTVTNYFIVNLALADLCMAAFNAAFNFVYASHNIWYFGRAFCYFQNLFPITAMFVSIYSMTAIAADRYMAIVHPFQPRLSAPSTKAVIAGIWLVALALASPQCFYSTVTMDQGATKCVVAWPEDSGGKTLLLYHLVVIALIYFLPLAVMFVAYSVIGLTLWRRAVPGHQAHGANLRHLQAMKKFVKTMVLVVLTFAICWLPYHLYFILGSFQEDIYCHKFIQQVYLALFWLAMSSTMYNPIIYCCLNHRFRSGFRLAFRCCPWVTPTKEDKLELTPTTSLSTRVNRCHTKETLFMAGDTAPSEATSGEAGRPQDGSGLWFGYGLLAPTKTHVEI
Sequence of human Adenosine A2a Receptor (AdoRA2a), ADORA2A (gene 135) (P29274 whole entry, looked up): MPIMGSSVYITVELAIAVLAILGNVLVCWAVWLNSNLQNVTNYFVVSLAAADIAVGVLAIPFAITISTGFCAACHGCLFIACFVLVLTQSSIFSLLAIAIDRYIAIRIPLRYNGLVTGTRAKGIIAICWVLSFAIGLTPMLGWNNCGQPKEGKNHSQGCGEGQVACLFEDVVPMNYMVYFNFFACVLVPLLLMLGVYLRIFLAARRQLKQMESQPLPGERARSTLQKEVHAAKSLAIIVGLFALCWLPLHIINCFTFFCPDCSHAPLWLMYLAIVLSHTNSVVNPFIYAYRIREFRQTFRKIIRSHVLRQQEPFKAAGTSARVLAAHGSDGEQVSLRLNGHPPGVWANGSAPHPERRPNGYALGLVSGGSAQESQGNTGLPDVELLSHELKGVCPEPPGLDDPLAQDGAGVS
Sequence of bovine Gamma-Aminobutyric Acid Type A Receptor Agonist (GABAR Agonist), GABRA1 (gene 780973) (P08219 whole entry, looked up): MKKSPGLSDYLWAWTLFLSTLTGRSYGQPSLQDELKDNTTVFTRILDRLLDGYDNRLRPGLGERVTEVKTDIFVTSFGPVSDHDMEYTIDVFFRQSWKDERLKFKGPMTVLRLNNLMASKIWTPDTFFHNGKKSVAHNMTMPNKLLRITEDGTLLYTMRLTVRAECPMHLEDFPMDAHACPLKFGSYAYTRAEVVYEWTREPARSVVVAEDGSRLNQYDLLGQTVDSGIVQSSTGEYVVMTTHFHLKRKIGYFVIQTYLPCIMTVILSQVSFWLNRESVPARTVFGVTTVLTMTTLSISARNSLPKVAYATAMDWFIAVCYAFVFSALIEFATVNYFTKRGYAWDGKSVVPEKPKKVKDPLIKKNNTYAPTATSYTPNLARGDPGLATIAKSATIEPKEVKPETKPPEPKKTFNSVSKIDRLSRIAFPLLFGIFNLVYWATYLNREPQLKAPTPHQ

**Q.** With `COC(=O)C=Cc1ccccc1` as the molecule, how does the outcome [1] read?
**A.** inactive

**Q.** With `CC(C)CCOCc1ccccc1` as the molecule, how does the outcome [1] read?
**A.** inactive

**Q.** Which outcome [2] does the source give for `C1CNCCN1` here?
**A.** inactive

**Q.** What about the outcome [3] of the same molecule?
**A.** inactive

**Q.** And the AC50 [4]?
**A.** 3.59 µM (active)

**Q.** And the AC50 [5]?
**A.** 25 µM (active)

**Q.** And the outcome [6]?
**A.** inactive

**Q.** With `CCC(C)C(=O)OC` (stereo not drawn) as the molecule, how does the AC50 [1] read?
**A.** 18.1 µM (active)

**Q.** What about the outcome [7] of the same molecule?
**A.** inactive

**Q.** Which outcome [8] does the source give for `CC(C=O)c1ccccc1` (stereo not drawn) here?
**A.** inactive

**Q.** Which outcome [9] does the source give for `CC1=CP(=O)(c2ccccc2)CC1` (stereo not drawn) here?
**A.** inactive

**Q.** Which outcome [8] does the source give for `CC1=C(O)C(=O)C(C)O1` (stereo not drawn) here?
**A.** inactive

**Q.** For `Oc1ccc(/C=C/c2cc(O)cc(O)c2)cc1`, which outcome [10] is on record?
**A.** inactive

**Q.** What about the AC50 [11] of the same molecule?
**A.** 17.9 µM (active)

**Q.** What about the AC50 [1] of the same molecule?
**A.** 25 µM (active)

**Q.** What about the AC50 [12] of the same molecule?
**A.** 0.835 µM (active)

**Q.** And the outcome [13]?
**A.** inactive

**Q.** What about the AC50 [14] of the same molecule?
**A.** 25 µM (active)

**Q.** And the AC50 [15]?
**A.** 2.52 µM (active)

**Q.** And the outcome [15]?
**A.** inactive

**Q.** `CCCCNS(=O)(=O)c1ccc(C)cc1` was tested. Which AC50 [13] did it give?
**A.** 1.72 µM (active)

**Q.** And the outcome [6]?
**A.** inactive

**Q.** How did the outcome [16] turn out when `CC1=NN(c2ccc(S(=O)(=O)O)cc2)C(=O)C1N=Nc1ccccc1` (stereo not drawn) was run?
**A.** inactive

**Q.** And the outcome [6]?
**A.** inactive

**Q.** `CCCCCCC=O` was tested. Which outcome [16] did it give?
**A.** inactive

**Q.** What about the outcome [6] of the same molecule?
**A.** inactive

**Q.** `CCCCCCO` was tested. Which outcome [16] did it give?
**A.** inactive

**Q.** And the outcome [6]?
**A.** inactive

**Q.** What does the source list for `CC(CCC(=O)O)(c1ccc(O)cc1)c1ccc(O)cc1`?
**A.** outcome [16]: inactive; AC50 [14]: 12.2 µM (active); AC50 [15]: 4.34 µM (active); AC50 [6]: 55.5 µM (active)

**Q.** With `CCOC(=O)C1=NN(c2ccc(Cl)cc2Cl)C(C)(C(=O)OCC)C1` (stereo not drawn) as the molecule, how does the AC50 [13] read?
**A.** 9.42 µM (active)

**Q.** With `O=C(O)c1cc(O)c2ccccc2c1O` as the molecule, how does the AC50 [13] read?
**A.** 13.6 µM (active)

**Q.** And the outcome [14]?
**A.** inactive

**Q.** And the AC50 [17]?
**A.** 35 µM (active)

**Q.** What about the outcome [6] of the same molecule?
**A.** inactive

**Q.** With `C=C(C)C(=O)OCC(O)COc1ccc(C(C)(C)c2ccc(OCC(O)COC(=O)C(=C)C)cc2)cc1` (stereo not drawn) as the molecule, how does the outcome [14] read?
**A.** inactive

**Q.** How did the outcome [16] turn out when `CCN1CN(CC)CN(CC)C1` was run?
**A.** inactive

**Q.** What about the outcome [17] of the same molecule?
**A.** inactive

**Q.** What about the outcome [6] of the same molecule?
**A.** inactive

**Q.** Which AC50 [13] does the source give for `CCCCC/C=C\C/C=C\CCCCCCCC(=O)O` here?
**A.** 5.8 µM (active)

**Q.** What about the outcome [14] of the same molecule?
**A.** inactive

**Q.** And the AC50 [17]?
**A.** 25 µM (active)

**Q.** What about the AC50 [15] of the same molecule?
**A.** 25 µM (active)

**Q.** What about the outcome [6] of the same molecule?
**A.** inactive

**Q.** Which results are given for `CCCCCCCOC(=O)c1ccc(O)cc1`?
**A.** outcome [13]: inactive; AC50 [14]: 13.2 µM (active); AC50 [15]: 3.5 µM (active); AC50 [6]: 12.3 µM (active)

**Q.** `CCCCCCCCCC[N+](C)(CCCCCCCCCC)CCC[Si](OC)(OC)OC` was tested. Which outcome [16] did it give?
**A.** inactive

**Q.** And the outcome [14]?
**A.** inactive

**Q.** What about the outcome [15] of the same molecule?
**A.** inactive

**Q.** What about the outcome [6] of the same molecule?
**A.** inactive

**Q.** For `CC1=CCC2CC1C2(C)C` (stereo not drawn), which outcome [16] is on record?
**A.** inactive

**Q.** And the outcome [6]?
**A.** inactive

**Q.** How did the outcome [13] turn out when `CCOC(=O)C1=NOC(c2ccccc2)(c2ccccc2)C1` was run?
**A.** inactive

**Q.** What about the outcome [6] of the same molecule?
**A.** inactive

From PubChem BioAssay (EPA / NIEHS)
